According to paper PMC3795721, “Screening for Protein-DNA Interactions by Automatable DNA-Protein Interaction ELISA”:

Biological target: AT4G31550 (Arabidopsis thaliana, UniProt Q9SV15 228-325)
Assay: DPI-ELISA; DPI-ELISA, streptavidin 384-well plate, 1-2 pmol biotinylated dsDNA per well, crude native E. coli extract, anti-His detection; buffer as in Brand et al. [46],; high values mean tight binding
Settings: tags: C-terminal His (pET-DEST42); label: 5' biotin on forward strand; dsDNA, one strand shown

Sequence of AT4G31550 (Q9SV15 228-325): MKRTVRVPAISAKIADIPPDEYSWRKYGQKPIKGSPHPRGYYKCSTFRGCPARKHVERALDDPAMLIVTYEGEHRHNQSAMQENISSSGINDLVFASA

| Sequence | binding signal |
| --- | --- |
| AAAAAATCGCGTCCGTGCTCAATCCAAAAA | 0.48 ± 0.0566 absorbance |
| AAAAAAGCATATCTTCAGAACTTGCCAAAA | 0.625 ± 0.0778 absorbance |
| AAAAAATCTTCTTGTTTCTTATTTCTAAAA | 0.625 ± 0.12 absorbance |
| AAAAAATTGCCGTCATAATTGTGGTAAAAA | 0.59 ± 0.0849 absorbance |
| AAAAAATTTCTCCTTCTTTGTTCTTCAAAA | 0.66 ± 0.141 absorbance |
| AAAAAATGAGAGAATTTCCGGTTCAGAAAA | 0.575 ± 0.0495 absorbance |
| AAAAAAAGTTCCAGGTCCGATGCTCAAAAA | 0.805 ± 0.318 absorbance |
| AAAAAATGCAGACCTTCAGCTGGGTAAAAA | 0.58 ± 0.0141 absorbance |
| AAAAAAGTCGTTACACGTATGCGTGCAAAA | 1.5 ± 0.0566 absorbance |
| AAAAAATTAATCCATGCTTATGTCTGAAAA | 0.71 ± 0.184 absorbance |
| AAAAAAACGGTGTCATAGTATTAGTGAAAA | 0.585 ± 0.134 absorbance |
| AAAAAAGTCTAGTCGTAAAAA | 0.595 ± 0.0778 absorbance |
| AAAAAAACTTCTGTCCCTGTTCCCGTAAAA | 0.55 ± 0.127 absorbance |
| AAAAAATTAGGACCATCCCCACTAGGAAAA | 0.69 ± 0.0707 absorbance |
| AAAAAAAATACTGCGCACTTGCACTCAAAA | 0.6 ± 0.127 absorbance |
| AAAAAAGCGCGAATTCTAGAACTATAAAAA | 0.57 ± 0.113 absorbance |
| AAAAAAATCCGATCGATGCATATATAAAA | 0.725 ± 0.106 absorbance |
| AAAAAAAGTTTGACCTTGGCGTTCGTAAAA | 3.5 ± 0.148 absorbance |
| AAAAAAACCCGGCCGCCATGGTAGTAAAAA | 0.7 ± 0.212 absorbance |
| AAAAAACCGTATGTATATCTATATGTAAAA | 0.42 ± 0.113 absorbance |
| AAAAAAGGCTTCCACTTTGAGTTTGCAAAA | 0.57 ± 0.099 absorbance |
| AAAAAATCGGGGATCCGGGCGGTTGCAAAA | 0.665 ± 0.12 absorbance |
| AAAAAATTCTAACTTAGCCTATGTCCAAAA | 0.695 ± 0.163 absorbance |
| AAAAAATATCCTATTCTAATTTATATAAAA | 0.55 ± 0.113 absorbance |
